From a collection of fitness landscapes (doi:10.1016/j.celrep.2020.107928)
In all, about 81,000 sequences were measured (“one-hybrid fitness for binding parS DNA”: median about -0.17, highest 2% from about 0.51 on). The full list was thinned out, with the highest values kept by preference.

B1: Caulobacter ParB omega fusion; a variant is named by its letters at X, in order, B8GW30 (parent)
chain: MESVVVGEPGMSEGRRGLGRGLSALLGEVDAAPAQAPGEQLGGSREAPIEILQRNPDQPRRTFREEDLEDLSNSIREKGVLQPILVRPSPDTAGEYQIVAGERAWRAAQRAGLKTVPIMVRELDDLAVLEIGIIENVQRADLNVLEEALSYKVLMEKFERTQENIAQTIGKSXSHVANXMRLLXLPDEVQSYLVSGELTAXHARAIAAAADPVALAKQIIEGGLSVRETEALARKAPNLSAGKSKGGRPPRVKDTDTQALESDLSSVLGLDVSIDHRGSTGTLTITYATLEQLDDLCNRLTRGI

Variants of: B1
Assay: one-hybrid fitness for binding parS DNA (scaled: cognate 1, non-cognate 0); higher = stronger binding
Conditions: with parS DNA site
How it was run: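 In E. coli USO, a HIS3 reporter with its site placed 19 bp from the promoter was used to select Caulobacter ParB variants randomised at four specificity codons. Growth lasted 48 hours at 37°C on histidine-free M9 containing 0.1 mM IPTG and 5 mM 3-AT. Fitness was taken as the log change in variant-to-wild-type read ratio from Illumina sequencing of pre- and post-selection plasmids, rescaled between the non-cognate and cognate sites.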

Variant	one-hybrid fitness for binding parS DNA
VHWV	≤ 0.2
CRAC	≤ 0.2
QHLA	≤ 0.2
DKPG	≤ 0.2
IKTN	≤ 0.2
AQFC	≤ 0.2
TGAE	≤ 0.2
RVAG	0.999
RVAY	0.464
RVAM	0.329
RVFK	≤ 0.2
RVFG	0.993
RVFP	≤ 0.2
GARV	≤ 0.2
QRMF	≤ 0.2
NYTA	≤ 0.2
RRTA	0.656
RTTA	0.612
DTTA	≤ 0.2
NTTA	≤ 0.2
NQTA	≤ 0.2
DRTA	≤ 0.2
NRTA	≤ 0.2
RYTA	0.582
RQTA	0.574
EYTA	≤ 0.2

Variant	one-hybrid fitness for binding parS DNA
KQTA	≤ 0.2
FTDF	≤ 0.2
KGIS	≤ 0.2
VCHR	≤ 0.2
EKES	≤ 0.2
KHQG	≤ 0.2
LHTY	≤ 0.2
DYTC	≤ 0.2
APHT	≤ 0.2
YEEE	≤ 0.2
RETA	≤ 0.2
RDTA	≤ 0.2
RHTA	0.516
RMTA	0.6
RNTA	0.473
RKTA	0.746
RSTA	0.578
RGTA	0.376
NLQR	≤ 0.2
HMPW	≤ 0.2
LVSL	≤ 0.2
QMTR	≤ 0.2
KAGR	≤ 0.2
GRLC	≤ 0.2
QTFT	≤ 0.2
ATQR	≤ 0.2

Variant	one-hybrid fitness for binding parS DNA
IINN	≤ 0.2
QNFC	≤ 0.2
DITA	≤ 0.2
RPTA	≤ 0.2
RCTA	0.609
EITA	≤ 0.2
AVTA	≤ 0.2
RVTA	0.578
EFTA	≤ 0.2
RWTA	0.459
NVTA	≤ 0.2
DFTA	≤ 0.2
RITA	0.55
RFTA	0.541
GLTC	≤ 0.2
TSQQ	≤ 0.2
VYNA	≤ 0.2
AYGG	≤ 0.2
SRQV	≤ 0.2
FRFR	≤ 0.2
ACAI	≤ 0.2
TPWT	≤ 0.2
GHMG	≤ 0.2
PGAS	≤ 0.2
RATA	0.586
